Source: PubChem BioAssay (Broad Institute)
IDE exosite inh – displaces the probe from the exo-site of human IDE; purified IDE, FL-6b probe fluorescence polarization; active compounds read low; hit rate 6.3% among 17,000; AID 1259349; z-score at 20 µM; P14735;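 active = z-score of -3 or lower, meaning strong loss of probe binding signal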;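 also: His-tagged human IDE residues 42-1019 made in E. coli with 30 nM FL-6b probe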
A number is an active result; 0 = inactive. The entries come from a sample that favours hits as a whole.

SMILES	IDE exosite inh
O=C(c1ccc(F)cc1)N1CC(=O)N2[C@H](CO)[C@@H](c3ccc(C#CC4CC4)cc3)[C@@H]2C1	0
CS(=O)(=O)N1CC(=O)N2[C@@H](CO)[C@H](c3ccc(C#Cc4ccc(F)cc4)cc3)[C@@H]2C1	0
O=C1N[C@@H](c2ccccc2)COCc2cn(nn2)CC[C@H]1Cc1cccc(Cl)c1	0
CC(C)(C)[S@](=O)N1Cc2cc(C(=O)NCC(F)(F)F)nc(-c3cccc(-c4cccc(F)c4)c3)c2[C@@H]1CCO	0
CC(C)C#Cc1ccc([C@@H]2[C@@H](CO)N3CCCCN(C(=O)Nc4ccccc4)C[C@@H]23)cc1	0
O=S(=O)(Cc1ccccc1)N1CCCCN2[C@H](CO)[C@@H](c3ccc(-c4ccccc4)cc3)[C@@H]2C1	0
O=C(c1ccc(F)cc1)N1C[C@@H]2N[C@H](C1)C2c1ccc(-c2cccnc2)cc1 (some centres not stated)	0
O=C(Nc1ccccc1)N1CC(=O)N2[C@@H](CO)[C@H](c3ccc(-c4ccc(F)cc4)cc3)[C@@H]2C1	0
COc1ccc(-c2ccc(C3[C@@H]4CN(C(=O)c5ccc(F)cc5)C[C@H]3N4)cc2)cc1 (some centres not stated)	0
OC[C@@H]1[C@@H](c2ccc(-c3cccnc3)cc2)[C@H]2CN(CC3CC3)CCCCN12	0
COc1ccc2c3c([nH]c2c1)[C@@H](CO)N(Cc1ccncc1)CC31CCN(CC2CCOCC2)CC1	0
OC[C@H]1[C@@H](c2ccc(-c3ccc(F)cc3)cc2)[C@H]2CN(Cc3ccncc3)CCCCN21	0
Cc1cccc(S(=O)(=O)N2[C@@H]3CNC[C@H]2C3c2ccc(-c3cccnc3)cc2)c1 (some centres not stated)	0
COCC#Cc1ccc([C@@H]2[C@H]3CN(C(=O)COC)CCCCN3[C@H]2CO)cc1	0
COc1ccc(-c2ccc([C@H]3[C@@H](C#N)N(C(=O)NC(C)C)[C@H]3CO)cc2)cc1	0
O=C(C1CCCCC1)N1CC(=O)N2[C@@H](CO)[C@@H](c3ccc(Br)cc3)[C@@H]2C1	0
CCCNC(=O)N1C[C@H](C)[C@H](OC)CN(C)C(=O)c2ccc(NC(=O)CC)cc2OC[C@H]1C	0
C[C@H]1CN([C@@H](C)CO)C(=O)CCCn2nncc2CO[C@@H]1CN(C)Cc1ccccc1C(=O)O	0
CN(C[C@H]1[C@H](c2ccccc2)[C@@H](CO)N1CC1CC1)C(=O)c1ccccc1	0
CCCC#Cc1ccc([C@@H]2[C@H]3CN(C(=O)c4cccnc4)CC(=O)N3[C@H]2CO)cc1	0
O=S(=O)(c1ccc(Cl)cc1)N1[C@@H]2CNC[C@H]1C2c1ccc(-c2cccc(F)c2)cc1 (some centres not stated)	0
Cc1ccccc1-c1ccc([C@H]2[C@H](CO)N3C(=O)CN(C(=O)c4ccc(F)cc4)C[C@@H]23)cc1	-16
Cn1cnc(S(=O)(=O)N2CCCCN3[C@@H](CO)[C@@H](c4ccc(-c5ccccc5F)cc4)[C@@H]3C2)c1	-5.63
CN(C)C(=O)c1ccc(-c2ccc(C3[C@@H]4CN(C(=O)c5cnccn5)C[C@H]3N4)cc2)cc1 (some centres not stated)	0
COc1ccccc1-c1ccc([C@@H]2[C@@H](C#N)N(C(=O)NC(C)C)[C@@H]2CO)cc1	-12.9
SMILES	IDE exosite inh
COCC(=O)N1CCCCN2[C@H](C1)[C@@H](c1ccc(-c3ccc(OC)cc3)cc1)[C@@H]2CO	0
Cc1ccc(CN2CC(=O)N3[C@H](CO)[C@H](c4ccc(Br)cc4)[C@@H]3C2)cc1	0
CCCNC(=O)N1CC(=O)N2[C@H](CO)[C@@H](c3ccc(C#Cc4cccc(F)c4)cc3)[C@H]2C1	-3.7
O=C(c1ccccc1)N1CC(=O)N2[C@@H](CO)[C@H](c3ccc(-c4ccccc4)cc3)[C@@H]2C1	0
N#C[C@H]1N[C@H](CO)[C@H]1c1ccc(-c2ccccc2F)cc1	0
O=C(c1cccc(F)c1)N1CCCCN2[C@H](CO)[C@@H](c3ccc(-c4cccnc4)cc3)[C@H]2C1	0
C/C=C/c1ccc([C@@H]2[C@H](CO)N(CC3CC3)[C@H]2CNC(=O)c2ccccc2)cc1	0
CCCNC(=O)N1CC(=O)N2[C@H](CO)[C@H](c3ccc(C#Cc4cccc(F)c4)cc3)[C@@H]2C1	-8.5
COc1ccc2c3c([nH]c2c1)[C@@H](CO)N(Cc1nccs1)CC31CN(Cc2ccncc2)C1	-3.2
CC(=O)NC[C@@H]1[C@@H](c2ccc(-c3cccnc3)cc2)[C@@H](CO)N1C(=O)CC1CC1	0
O=C(c1cnccn1)N1CC(=O)N2[C@H](CO)[C@H](c3ccc(/C=C/c4ccccc4)cc3)[C@@H]2C1	-5.34
COc1ccc(C#Cc2ccc([C@@H]3[C@@H](CO)N4C(=O)CN(C(=O)c5cccnc5)C[C@H]34)cc2)cc1	0
O=C(C1CC1)N1CC(=O)N2[C@@H](CO)[C@@H](c3ccc(C#CCc4ccccc4)cc3)[C@@H]2C1	-3.3
Cc1ccccc1-c1ccc([C@@H]2[C@@H](CO)N3CCCCN(C(=O)Nc4ccc(F)cc4)C[C@@H]23)cc1	0
O=C(c1ccccc1F)N1CC(=O)N2[C@H](CO)[C@@H](c3ccc(C#Cc4ccc(F)cc4)cc3)[C@H]2C1	0
COc1ccc(-c2ccc([C@@H]3[C@@H](CO)N(C(=O)NC(C)C)[C@H]3C#N)cc2)cc1	0
C[C@@H](O)C#Cc1ccc([C@@H]2[C@H](CO)N3CCCCN(C(=O)c4ccc(F)cc4)C[C@@H]23)cc1	0
Cn1cnc(S(=O)(=O)N2CCCCN3[C@H](C2)[C@@H](c2ccc(C#CC4CCCC4)cc2)[C@@H]3CO)c1	0
C[C@@H]1CN([C@H](C)CO)C(=O)c2ccccc2-c2ccccc2CO[C@@H]1CN(C)C(=O)c1cc(Cl)cc(Cl)c1	0
N#C[C@H]1[C@@H](c2ccc(C3=CCCC3)cc2)[C@H](CO)N1C(=O)c1cccc(F)c1	0
CC(C)CC#Cc1ccc([C@H]2[C@@H](CO)N3C(=O)CN(C(=O)CN4CCOCC4)C[C@@H]23)cc1	0
CCC(=O)N1CCCCN2[C@H](C1)[C@H](c1ccc(C#CCOC)cc1)[C@@H]2CO	0
CCc1cnc(N2[C@H](CO)[C@@H](c3ccc(C#CC(C)C)cc3)[C@@H]2C#N)s1	0
COc1cccc(-c2ccc([C@H]3[C@H]4CN(C(=O)c5ccc6c(c5)OCO6)CCCCN4[C@H]3CO)cc2)c1	0
Cc1ccc(-c2ccccc2[C@H]2[C@@H](C#N)N(C(=O)Cc3cccnc3)[C@H]2CO)cc1	0
SMILES	IDE exosite inh
CCN(C[C@H]1[C@@H](c2ccccc2)[C@@H](CO)N1CC1CC1)C(=O)c1ccccc1F	0
CC(=O)N1CCCCN2[C@H](CO)[C@@H](c3ccc(-c4ccccc4)cc3)[C@H]2C1	0
OC[C@H]1[C@@H](c2ccc(/C=C/c3ccccc3)cc2)[C@@H]2CN(Cc3cccnc3)CCCCN12	-4.4
CCC(=O)N1CC2(C1)CN(Cc1cccc(Cl)c1)[C@@H](CO)c1[nH]c3cc(OC)ccc3c12	-3.34
Cn1cnc(S(=O)(=O)N2CCCCN3[C@H](CO)[C@@H](c4ccc(-c5ccc(F)cc5)cc4)[C@H]3C2)c1	0
CCCC#Cc1ccc([C@@H]2[C@H]3CN(C(=O)NCCC)CC(=O)N3[C@H]2CO)cc1	0
COc1ccc(-c2ccc([C@H]3[C@H](CO)N4CCCCN(C(=O)c5ccc6c(c5)OCO6)C[C@@H]34)cc2)cc1	0
C/C=C/c1ccc([C@H]2[C@@H](CO)N[C@@H]2CN(CC(C)C)C(=O)c2ccccn2)cc1	0
